# Screening data deposited in PubChem by Sanford-Burnham Center for Chemical Genomics.
# GRIN3A LBD mod = modulators (binders) of human NR3A ligand-binding domain | NR3A LBD differential scanning fluorimetry, Tm shift; 0% = protein alone, 100% = glycine-bound protein | 340,000 tested, 2.5% active | Tm shift relative to glycine control, % at 25 µM;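 active means melting temperature shift of at least 10% of the positive control shift, at one fixed dose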
# MPTP inh = inhibitors of mitochondrial permeability transition pore. AID 602449. isolated mouse mitochondria, Ca2+ swelling absorbance, 30 min. 360,000 tested, 1.4% active. inhibition, % at 10 µM;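 active means inhibition of 50% or more, scaled per plate between neutral and stimulator controls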;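 further: 0% = DMSO wells given calcium and 100% = 1 mM EGTA wells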
# FAS TE block = FAS thioesterase (human) inhibition. inhibition, % at 15 µM. P49327. recombinant FAS-TE, OMFH fluorogenic substrate, fluorescence endpoint. AID 602261. 360,000 tested, 0.67% active;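 active means compounds whose normalised, plate-corrected inhibition of enzyme fluorescence in the single-dose primary screen is 50% or more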;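 further: 0% = DMSO with enzyme and 100% = substrate without enzyme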
# MIN6 prolif = MIN6 beta-cell proliferation induction; MIN6 cells proliferation, ATPlite luminescence, 48 h; cells starved in 0.2% serum; 100% = growth in 10% serum; proliferation, % at 10 µM; 330,000 tested, 0.29% active; AID 2380;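 active means compounds whose signal lies at least 3.5 SD above the mean of all wells on their plate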;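 further: 0% = DMSO-treated cells in low-serum medium and 100% = 10% serum control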
# pCIP destab = compounds decreasing mouse p/CIP protein stability. decrease of EGFP signal, % at 10 µM. AID 1984. 290,000 tested, 0.01% active. F442A p/CIP-EGFP cells, EGFP fluorescence, 16 h;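 active means EGFP signal decrease of at least 30% at 10 µM or well 3 SD below plate mean, unless failing retest; inactive means the rest, including hits failing retest or dose response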
# Numbers without * were called inactive; · = no result given. A selection: hits, their analogues and other compounds. The true share with any hit is near 4.1%.
SMILES,GRIN3A LBD mod,MPTP inh,FAS TE block,MIN6 prolif,pCIP destab
O=C(Nc1ccccn1)c1ccc(Br)s1,2,2,-1,-1,-7
O=C(N/N=C/c1ccc([N+](=O)[O-])o1)c1cc2ccccc2o1,10*,4,4,-6,-3
O=C(NC(Cc1ccccc1)C(=O)Oc1ccc2c(C(F)(F)F)cc(=O)oc2c1)OCc1ccccc1 (stereo not given),14*,4,23,·,-4
CCOC(=O)CNC(=O)CSc1nnc(C)c(=O)[nH]1,-1,-1,-16,0,-22
O=C(CN1CCOCC1)N/N=C/C=C/c1ccccc1,1,-1,-7,8.9*,-2
CCOC(=O)c1c(NC(=O)CNC2CCCCC2)sc(C)c1C,13*,-1,22,-4,-4
Cc1ccccc1C1N=C2Oc3ccccc3C=C2C(=O)N1 (stereo not given),·,-1,-7,·,·
O=C(Nc1ccc(S(=O)(=O)NC2=NCCCCC2)cc1)c1ccc(Cl)c([N+](=O)[O-])c1,-3,-2,17,-6,·
CN(C)CCN(Cc1ccco1)S(=O)(=O)c1ccc(-c2ccc(=O)[nH]n2)s1,14*,0,-5,0,-3
CC(=O)Nc1cccc(NC(=O)c2cccc(-c3ccc(O)cc3)c2)c1,10*,-1,4,0,3
Cc1ccc2cccc(OC(=O)c3c(F)cccc3Cl)c2n1,·,-2,23,·,·
Cc1[nH]n(-c2ccc(Br)cc2)c(=O)c1C=Nc1ccc(S(=O)(=O)Nc2nccs2)cc1,27*,2,10,-5,-4
O=S(=O)(c1ccccc1)c1cnn2c(C(F)(F)F)cc(-c3ccccc3)nc12,-2,3,-3,1,1
CCN(CC)C(=O)[C@H]1CC(CC(=O)NCC23CC4CC(CC(C4)C2)C3)C(=O)N2CCc3c([nH]c4ccccc34)[C@]12C (stereo not given in full),0,-1,20,-5,·
C/C(=N\Nc1cc(C)nc(-c2ccccc2O)n1)c1ccccc1O,26*,25,28,-6,-13
CCCCCC(=O)N/N=C/c1cc(Br)c(O)c(OC)c1,3,0,-8,3,-3
C/C(=N\NC(=O)c1cccc(S(=O)(=O)Nc2cccc(Cl)c2)c1)c1cccs1,14*,5,10,-3,-8
COc1cccc(NC(=O)CN(C)C(=O)CN2C(=O)NC3(CCCC3)C2=O)c1,14*,-3,-7,0,·
CCc1onc(C)c1C(=O)Nc1ccc(N2CCOCC2)cc1,0,0,-9,0,·
Cc1ccc(CNn2cn[nH]c2=S)cc1,-1,2,-2,1,·
Cc1ccc(NC2CCCN(C(=O)CN3C(=O)CSC3=O)C2)cc1C (stereo not given),11*,0,-1,-1,-1
O=C(Nc1nc2c(F)cccc2s1)C1CC1,2,-3,-6,1,-1
CN(Cc1ccccc1)C(=O)c1ccc(NC(=O)Cc2ccc(NC(=O)C3CCCN(C(=O)C4CCC4)C3)cc2)cc1 (stereo not given),-1,-1,-3,·,·
Cc1ccc(C(=O)O/N=C(\N)c2ccc(Br)cc2)cc1C,7,3,0,-1,-18
COc1cccc(/C=N/NC(=O)CNC(=O)COc2ccccc2)c1O,-1,0,2,-2,-4
SMILES,GRIN3A LBD mod,MPTP inh,FAS TE block,MIN6 prolif,pCIP destab
C[N+]1(CCC(=O)c2ccccc2)CCCCC1,10*,4,-11,0,0
CCOC(=O)[C@]12CCC=C1N(Cc1cccc3ccccc13)C(=O)[C@H](CC(=O)NCCCCc1ccccc1)C2,·,-2,12,·,·
Brc1ccc(-c2csc(-c3c[nH]c4ccccc34)n2)cc1,47*,0,34,-2,-2
O=C(Nc1ccc(S(=O)(=O)N2CCCC2)cc1)c1ccc(Cl)nc1,-2,-2,-3,4,·
Cc1ccc(C)c(S(=O)(=O)c2c(N)n(/N=C/c3ccco3)c3nc4ccccc4nc23)c1,36*,2,39,-3,3
CS(=O)(=O)N1CCc2cc(C(=O)Nc3cccc([N+](=O)[O-])c3)ccc21,31*,-1,10,1,-2
Cc1ccc(NS(=O)(=O)c2ccc(Cl)c(N=Nc3c(O)[nH]c(=O)[nH]c3=O)c2)cc1Cl,11*,0,10,-5,·
Cc1cccc(N2C(=O)c3cccc4c(N(C)CCO)ccc(c34)C2=O)c1,-22,0,-142,4,-499
O=C(COC(=O)c1cccc(OC(F)F)c1)Nc1cc(S(=O)(=O)N2CCCC2)ccc1Cl,·,-2,3,·,·
CCCCC(CC(O)COCCC)c1n[nH]c(=S)n1-c1ccccc1 (stereo not given),0,5,-1,1,-10
N#Cc1c(NC(=O)Cn2nc(C(F)(F)F)c3c2CCCC3)sc2c1CCC2,5,12,-2,-6,-11
Cc1[nH]n(C(N)=S)c(=O)c1N=Nc1ccccc1C(F)(F)F,10*,2,-1,-5,-10
COc1cccc(Nc2nc(-c3ccc(O)cc3)cs2)c1,23*,-2,14,-3,-6
CC(C)[C@H](NC(=O)OC(C)(C)C)c1cc(C(=O)N2CCOCC2)c(N)s1,·,0,·,·,·
O=C(CSc1cn[nH]n1)Nc1cccc(C(F)(F)F)c1,0,0,-31,-1,-18
Nc1ccc(C23CC4CC(CC(CO)(C4)C2)C3)cc1,1,-1,-5,2,-12
COc1ccc(NC(=O)CC2(CC(=O)N3CCOCC3)CCCC2)cc1Cl,0,4,-1,-3,·
COc1ccc(-c2csc(Nc3ccc(C)cn3)n2)cc1,16*,10,18,-3,-7
COc1ccc(C2CC(=O)c3c(C)nc(N4CCN(c5ccccc5)CC4)nc3C2)cc1 (stereo not given),727*,3,15,-2,-1
CC(C)(C)NC(=O)C1C(c2ccc(C(F)(F)F)cc2)=Nc2ccccc2N1C(=O)c1cccc(C(F)(F)F)c1 (stereo not given),·,2,·,·,·
Cc1ccc(S(=O)(=O)N/N=C/c2ccc(OCC(=O)Nc3ccccc3Cl)cc2)cc1,18*,-20,26,-4,3
COCc1cc(CN2CCN(CCc3ccccc3)C(CCO)C2)ccc1OC (stereo not given),3,0,-4,1,-2
N/C(Cc1ccc([N+](=O)[O-])cc1)=N\OC(=O)c1ccc(Br)cc1,-25,1,23,2,-11
CSc1cccc(NC(N)=O)c1,-1,2,-6,-3,2
CCC(=O)c1cccc2c1N=CC1=C(CC(C)(C)CC1=O)N2,1,1,0,-3,-2
Cc1nc(Nc2cccc(F)c2)c2oc3ccccc3c2n1,28*,0,12,-2,-4
COc1cc(NC(=O)c2cccc([N+](=O)[O-])c2)ccc1NC(=O)c1ccco1,27*,2,16,-1,3
O=C(CCN1CCCCC1)c1ccccc1,-13,4,-6,-6,0
O=C(N/N=C/c1ccc(O)cc1)NC12CC3CC(CC(C3)C1)C2,10*,0,30,-2,-4
